Measurements taken from PubChem BioAssay AID2308 (National Center for Advancing Translational Sciences (NCATS), 2010).
Records with an inconclusive call do not appear. A call without a number means that no potency is given here. Calls of active or inactive are those of the source. The call rests on the fitted dose curve; in most records, active means well fitted curve in the direction sought with a large enough effect in the signal ratio (not every such curve was filed as active); inconclusive means small, poorly fitted or top-dose-only effect, or a change in a side signal; inactive means no such curve, though single readings can be large or run the other way; the % refers to the signal ratio.

Biological target: Inositol monophosphatase 1 (Rattus norvegicus) (UniProt P97697)
Sequence (P97697 whole entry, looked up): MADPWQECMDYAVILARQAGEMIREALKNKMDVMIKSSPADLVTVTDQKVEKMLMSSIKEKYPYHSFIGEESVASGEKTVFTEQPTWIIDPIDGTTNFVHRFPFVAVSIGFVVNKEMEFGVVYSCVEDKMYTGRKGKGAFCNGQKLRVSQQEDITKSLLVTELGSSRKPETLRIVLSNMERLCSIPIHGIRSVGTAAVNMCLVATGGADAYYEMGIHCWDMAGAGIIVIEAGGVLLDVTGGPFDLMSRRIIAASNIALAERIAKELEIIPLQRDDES
Assay: Confirmation Assay for Identifying the Cell-Membrane Permeable IMPase Inhibitors
Conditions: CHO-M1 cells, carbachol-stimulated IP1 accumulation, HTRF ratio; series mostly up to 41.5 µM
Excerpt: NIH Chemical Genomics Center [NCGC] NIH Molecular Libraries Probe Production centers Network [MLPCN] MLPCN Grant: X01 MH082413-01 Assay Submitter (PI): Wei Zheng NCGC Assay Overview: Lithium has been widely used for the treatment of bipolar disorder. But lithium has a narrow therapeutic index and it can cause side effects such as thirst, weight gain, tremor, polyuria and memory problems. Although the mechanism for lithium action in treatment of bipolar disorder is still not fully understood, inhibition of inositol monophosphatase (IMPase) and the subsequent depletion of the inositol pool in living cells have been implicated as the primary therapeutic benefit of lithium therapy. Therefore, a selective IMPase inhibitor with reduced side effects might be a good drug candidate to replace lithium for the treatment of bipolar disorder. Several IMPase inhibitors have been discovered previously. However, they are not suitable for therapeutic use because of their poor cell membrane penetrability or oral bioavailability; the development of new cell-permeable IMPase inhibitors is needed. IMPase catalyzes the hydrolysis of inositol-1-phosphate (IP1) to release free inositol. Binding of an agonist to a Gq coupled GPCR results in the activation of PLC, which hydrolyzes the PIP2 to form inositol-1,4,5-trisphosphate (IP3) and diacyl glycerol (DAG). While DAG activates protein kinase C (PKC), IP3 triggers the elevation of intracellular free Ca2+. The IP3 is very rapidly inactivated by hydrolysis to IP2, IP1 and then inositol by a series of enzymes including IMPase. Free inositols are used for synthesis of PI and thus start another inositol cycle. To identify new cell-permeable IMPase inhibitors, we developed a cell-based IMPase assay in which the cytosolic IP1 is measured by a time-resolved fluorescence resonance energy transfer (TR-FRET) assay. In this assay, an IP1 specific antibody is used to detect the labeled IP1 tracer. When the cell lysate contains the elevated IP1 due to the inhibition of IMPase, the TR-FRET between the labeled antibody and IP1 tracer is disrupted resulting in a reduction in the total signal. Since the TR-FRET is used, this cell-based assay is a homogenous assay without cell wash and medium change that is suitable for assay miniaturization and HTS.
NCGC IMPase Assay Protocol Summary A Chinese hamster ovary (CHO) cell line stably expressing the M1 receptor (CHO-M1) was obtained from ATCC and maintained in F-12 Kaighn's media (Invitrogen, Carlsbad, CA, 21127) supplemented with 10 % FBS, 100 units/ml penicillin, 100 ug/ml streptomycin and 250 ug/ml geneticin at 37C, 5% CO2 in a humidified atmosphere. Before the assay, aliquots of cells were frozen and stored at -135C. The assay was performed in 1536-well format. Data are reported for both the ratio of the two emission wavelengths, and also for the component 'donor' channel, Em2=620. Data were normalized to the controls for basal activity (DMSO only) and 100% inhibition (18.4 mM LiCl). AC50 values were determined from concentration-response data modeled with the standard Hill equation. IMPase 1536-well assay protocol: (1) Plate 4 ul/well (2000 cells) of cell suspension from frozen CHO-M1 Cells in white, tissue culture treated 1536-well plates that are cultured at 37C, 5 % CO2 for 16 to 30 hours. (2) Add 23 nl/well of compound in DMSO solution. The final titration for each compound was between 0.6 nM and 46 uM. […]

SMILES | Potency
COc1ccc2oc(-c3ccccc3)c(C(N)=O)c2c1 | inactive
COc1ccc(C2c3c(ncn(CCN4CCOCC4)c3=N)Oc3ccc4ccccc4c32)cc1OC (stereo unspecified) | inactive
CC(=O)C1=C(O)C(=O)N(Cc2ccco2)C1c1ccccc1F (stereo unspecified) | inactive
O=C(NCCCn1ccnc1)c1cc(-c2ccncc2)nc2ccccc12 | inactive
COc1ccc(/C=C2\CCCC3C2=NN(C(=O)c2ccco2)C3c2ccc(OC)c(OC)c2)cc1OC (stereo unspecified) | inactive
CCc1c(C)nc2c(OC)cccc2c1SCCC(=O)O | inactive
O=P(O)(OCc1ccccc1)OCc1ccccc1 | inactive
CNC(=O)c1ccc(NC(=O)/C=C/c2cccc(F)c2)cc1 | inactive
CC(C)(C)c1ccc(-c2nnc3sc(-c4ccccn4)nn23)cc1 | inactive
CCOC(=O)c1cc2c(=O)n3ccccc3nc2n(Cc2ccco2)c1=NC(=O)c1cccnc1 | inactive
N#CCN1CCC(c2cc(-c3ccco3)n[nH]2)CC1 | inactive
C[N+](C)(CCCCCC[N+](C)(C)CCCN1C(=O)c2cccc3cccc(c23)C1=O)CCCN1C(=O)c2cccc3cccc(c23)C1=O | inactive
[Li+] | 708 µM (active)
COc1cccc(NC(=O)CN(C)C(C)C(=O)Nc2cc([N+](=O)[O-])ccc2Cl)c1 (stereo unspecified) | inactive
O=C(NC1CCS(=O)(=O)C1)C1C2CC3CC(C2)CC1C3 (stereo unspecified) | inactive
N#Cc1c(-c2ccc(Br)cc2)nc2n(c1=O)CCCS2 | inactive
Cc1ccc(-c2c(C(=O)Nc3ccccc3C)c(C)[nH]c(=S)c2C#N)o1 | inactive
N#CC1=C(N)Oc2n[nH]c(-c3ccccn3)c2C1c1c(F)cccc1Cl (stereo unspecified) | inactive
O=C(CCC(=O)c1cccs1)NCc1cccnc1 | inactive
COc1ccc(N2CSC3=C(C#N)C(c4cccs4)CC(=O)N3C2)cc1 (stereo unspecified) | inactive
CC1(C)Cc2c(ccc3ccccc23)C2=C(C(=O)N3CCCC3)C(=O)C(=O)N21 | inactive
